Source: PubChem (National Center for Advancing Translational Sciences (NCATS))
KB-3-1 tox – kills parental KB-3-1 adenocarcinoma cells; Potency, µM (top dose mostly 46.1 µM), actives largely listed as cytotoxic; hit rate 1.4% among 400,000; KB-3-1 viability, CellTiter-Glo ATP luminescence, 72 h; note: nearly all actives have a fitted effect of over 60% in size
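Cytotoxicity measured as CellTiter-Glo luminescence after 72 h at 37 C. Compound titrations were pinned onto drug-naive KB-3-1 parental adenocarcinoma cells grown in DMEM with 10% FBS, and normalized data fitted to concentration-response curves.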
HepG2 viability – HepG2 cytotoxicity, counter-screen for TGF-b inhibitors. hit rate 0.76% among 410,000. HepG2 CAGA-GFP viability, ATP luminescence, 18 h. Potency, µM (highest dose often 46.1 µM), hits mostly cytotoxic
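HepG2 CAGA-GFP cells (1000/well, DMEM with 1% FBS) received compound, then TGF-beta at 500 pg/mL final, and were incubated 18 hours at 37 degrees C. Viability was read by CellTiter-Glo luminescence. Media-only wells were set as complete cell-killing and DMSO as no toxicity.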
KB-V1 cytotox – kills drug-selected multidrug resistant KB-V1 cells. KB-V1 MDR cells viability, CellTiter-Glo, 72 h. Potency, µM (series often up to 46.1 µM), actives largely listed as cytotoxic. hit rate 3.4% among 400,000. AID 1347076; note: nearly all actives have a fitted effect of over 60% in size
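KB-V1 MDR subline cells in DMEM (phenol-red free, 10% FBS) exposed to compounds in qHTS concentration series for 72 h at 37 degrees C. Viability read by CellTiter-Glo luminescence; concentration-effect curves fitted after normalization and correction.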
HT1080-NT tox – kills 2HG-producing HT-1080-NT fibrosarcoma cells | HT-1080-NT fibrosarcoma viability, CellTiter-Glo ATP luminescence, 48 h | Potency, µM (top dose mostly 46.1 µM), hits mostly cytotoxic | hit rate 1.6% among 360,000 | AID 686970;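 note: NT is the 2HG producing partner of a matched IDH1 knockdown line; nearly all actives have a fitted effect of over 55% in size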
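A 48-hour cytotoxicity screen used HT-1080-NT cells plated 2 hours before compound delivery. ATP-based CellTiter-Glo luminescence measured viability, normalized to DMSO and no-cell controls.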
TGFb SMAD3 inh – blocks TGF-b signaling; HepG2 CAGA-GFP TGF-b/SMAD3 reporter, GFP fluorescence, 18 h; TGF-beta stimulated, 500 pg/mL final; Potency, µM (titrated, usually from 46.1 µM), actives largely listed as inhibitors; hit rate 1.2% among 410,000; AID 588855; note: nearly all actives have a fitted effect of over 65% in size
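Smad-responsive CAGA-GFP expression was quantified in HEPG2 cells exposed to compounds and 500 pg/mL final TGF-beta for 18 h at 37 degrees C; unstimulated wells defined full inhibition.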
HT1080 IDH1KD tx – HT-1080 IDH1 knockdown cell toxicity (counter line) | HT-1080 IDH1 knockdown viability, ATP luminescence, 48 h | Potency, µM (series often up to 46.1 µM), usual class: cytotoxic | hit rate 2% among 360,000 | AID 686971
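HT-1080-IDH1KD cells (IDH1 knocked down), 750/well in RPMI with 5% FBS, treated with compound 48 h at 37 degrees C. Viability by CellTiter-Glo luminescence, normalised to DMSO and no-cell wells; concentration-response curves classed.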
A number is an active result; 0 = inactive; ? = inconclusive; - = no result shown. Compounds with a hit are over-represented: about 6.6% of the library has one in this group of screens. Calls come from the whole dose curve; as a rule, active = well fitted curve in the direction sought with a large enough effect; inconclusive = small, poorly fitted or top-dose-only effect, or another doubt; inactive = no such curve, though single readings can be large; an effect the other way counts as inactive or inconclusive.

SMILES | KB-3-1 tox | HepG2 viability | KB-V1 cytotox | HT1080-NT tox | TGFb SMAD3 inh | HT1080 IDH1KD tx
Cc1sc2ccccc2[n+]1CCC(C)S(=O)(=O)[O-] (centres undefined) | 0 | 0 | 0 | 0 | 0 | 0
O=C(N1CCOCC1)N1c2ccccc2Sc2ccccc21 | 0 | 0 | ? | ? | 0 | 14µM
Cc1nc(CC(=O)c2c(C)cc(O)cc2O)cs1 | 21µM | 0 | 21µM | 0 | 0 | 0
Cc1cc(C)c(NC(=O)Cn2ccn(-c3cccc(Cl)c3)c(=O)c2=O)c(C)c1 | - | 0 | - | - | 0 | -
CC(C)C(C(=O)Nc1nccs1)c1ccc(Cl)cc1 (centres undefined) | 0 | 0 | ? | ? | ? | 10.3µM
CCOC(=O)c1cnc2ccc(OC)cc2c1Nc1ccc(N2CCN(C)CC2)cc1 | 0 | 0 | 0 | ? | ? | 23.1µM
Cc1ccc(S(=O)(=O)NC(=O)COc2ccccc2)cc1 | 0 | 0 | 0 | 0 | 0 | 0
CCN(CC)C(=O)c1sc2c(c1C)c(=O)n(CCc1ccccc1)c(=O)n2Cc1ccc(F)cc1Cl | 0 | 0 | ? | - | 0 | -
CCN1C=CC(=C2C(=O)c3ccccc3C2=O)C=C1 | 14.6µM | 0 | 8.2µM | 10µM | 0 | 11.2µM
Fc1ccc(-c2cn3cc(Cc4ccccc4Cl)sc3n2)cc1 | 0 | 0 | 0 | - | 0 | -
COc1ccc(C(O)c2cnc(C)n2Cc2ccccc2)cc1 (centres undefined) | 0 | 0 | 0 | 0 | 0 | 0
Cc1ccc(OCCn2c(C3CC(=O)N(Cc4ccc(F)cc4)C3)nc3ccccc32)c(C)c1 (centres undefined) | ? | 18µM | ? | - | ? | -
Cn1c(N2CCCCC2)nc2c1c(=O)[nH]c(=O)n2C | 0 | 0 | 0 | 0 | 0 | 0
Cn1cnc([N+](=O)[O-])c1S(=O)(=O)c1cccc(Cl)c1 | ? | 0 | ? | ? | ? | ?
COc1ccc(NC(=O)c2c(C)oc3ccc(O)c(CN4CCN(Cc5ccccc5)CC4)c23)cc1Cl | - | 0 | - | - | 0 | -
O=C(c1cc(C2CC2)nn1-c1ccccc1)N1CCN(c2ncc(C(F)(F)F)cc2Cl)CC1 | 0 | 0 | 16µM | 0 | ? | 0
COc1cc(NC(=O)Cn2c(=O)oc3cc(S(=O)(=O)N4CCCCCC4)ccc32)cc(OC)c1 | 0 | 0 | ? | - | ? | -
CCOc1ccc(CCNC(=O)c2cc3c(-c4cccc(OC)c4)nn(C)c3s2)cc1OCC | ? | 0 | 23.1µM | - | 0 | -
Nc1nc(N)nc(-c2ccc(Cl)c(Cl)c2)n1 | 0 | 0 | 0 | 0 | ? | 0
Cc1nc2c(C(=O)N3CCCC3)cnn2c(C)c1Cc1c(F)cccc1Cl | 0 | 0 | 23.1µM | 0 | 0 | 0
CC(=O)C(Cc1ccccc1)NC(=O)CCl (centres undefined) | ? | 0 | 0 | 0 | 0 | 0
COc1cccc(NC(=O)c2ccccc2-c2nc(-c3ccc(F)cc3)no2)c1 | 0 | 0 | 18µM | 0 | 0 | 0
Oc1ccc(Br)cc1C1C=C(c2ccc3c(c2)OCO3)NC(c2c(F)cccc2Cl)N1 (centres undefined) | - | 0 | - | - | ? | -
COc1ccc(-n2nc(C(=O)NCc3ccco3)c3ccccc3c2=O)cc1 | 0 | 0 | 0 | ? | 0 | 10µM
CCOC(=O)[C@@H](C)NS(=O)(=O)N(Cc1ccccc1)[C@H](C(=O)OC)C(C)C | 0 | 0 | ? | 0 | ? | 0
SMILES | KB-3-1 tox | HepG2 viability | KB-V1 cytotox | HT1080-NT tox | TGFb SMAD3 inh | HT1080 IDH1KD tx
CC(C)(C)c1ccc(S(=O)(=O)N2CCC(c3ccncc3)CC2)cc1 | 0 | 0 | ? | - | 2.8µM | -
CCN1C(=O)C(Cc2nc3ccccc3c(=O)n2C)c2cc(C)ccc21 (centres undefined) | 0 | 0 | 0 | - | 0 | -
CCOC(=O)[C@]12CCCC=C1N(Cc1cccc3ccccc13)C(=O)[C@H](CC(=O)N1CCCCC1)C2 | ? | - | 9.2µM | 0 | - | 0
CCCn1c(SCC(=O)N2CCN(c3ccccc3)CC2)nc2ccccc2c1=O | 0 | 0 | 0 | 0 | 0 | 0
Cc1c(Cl)cccc1NC(=O)c1oc2ccc(S(=O)(=O)N3CCCCCC3)cc2c1C | 0 | 0 | 0 | - | 0 | -
CCOC(=O)c1cnc(-n2nc(C)cc2C)nc1NCCc1ccccc1 | 0 | 0 | 0.731µM | 0 | 0 | 0
COC(=O)C[C@@H]1C=C[C@H](NC(=O)Nc2cc(F)ccc2F)[C@@H](CO)O1 | 0 | - | 0 | 0 | - | 0
COc1cc(NC(=O)Cn2cc(C(=O)c3ccc(F)cc3)c(=O)c3ccc(C)nc32)cc(OC)c1 | 0 | 0 | 0 | - | 0 | -
CCc1ccc(-n2c(SCc3ccccc3C)nc3[nH]ncc3c2=O)cc1 | - | 22µM | - | - | - | -
Cc1ccc(-c2nnc(Nc3ccc(O)cc3)c3ccccc23)cc1S(=O)(=O)NCC1CCCO1 (centres undefined) | ? | 0 | 0 | - | 6.31µM | -
CC[C@H](C)[C@H]1O[C@]2(CC[C@@H]1C)C[C@@H]1C[C@@H](CC=C(C)[C@@H](O[C@H]3C[C@H](OC)[C@@H](O[C@H]4C[C@H](OC)[C@@H](O)[C@H](C)O4)[C@H](C)O3)[C@@H](C)C=CC=C3CO[C@@H]4[C@H](O)C(C)=C[C@@H](C(=O)O1)[C@]34O)O2 | 7.31µM | 3.55µM | 23.1µM | 2.91µM | 3.16µM | 4.11µM
COc1cc(/C=N/N2C(=O)C3C4c5ccccc5C(c5ccccc54)C3C2=O)ccc1O (centres undefined) | 0 | 0 | 10µM | 0 | 0 | 0
Cn1c(SCC(=O)Nc2nccs2)nnc1C12CC3CC(CC(C3)C1)C2 | 0 | 0 | 20.6µM | 0 | 0 | ?
COc1ccc(-n2c(N)c(C(=O)NCc3ccco3)c3nc4ccccc4nc32)cc1 | 0 | 0 | 0 | ? | ? | ?
CCOC(=O)C1=CCN(S(C)(=O)=O)C1c1ccc(C)cc1 (centres undefined) | 0 | 0 | 0 | 0 | ? | 0
CCC(CCc1ccccn1)C(=O)c1ccccc1 (centres undefined) | 0 | 0 | ? | 0 | 0 | 0
COc1ccccc1NC(=O)C1=C(C)Nc2nc(SCc3ccc(Cl)cc3)nn2C1c1ccccc1Cl (centres undefined) | 0 | 0 | 0 | - | 0 | -
O=C(Cn1sc2ccccc2c1=O)NC12CC3CC(CC(C3)C1)C2 | 0 | 5.6µM | ? | 0 | ? | ?
CC1CCCCC1NS(=O)(=O)c1ccc(S(=O)(=O)NCc2ccncc2)cc1 (centres undefined) | 0 | 0 | 16µM | 0 | 0 | ?
Cc1ccccc1NC(=O)N1CCN(C(=O)c2ccco2)CC1 | 0 | 0 | 0 | 0 | 0 | 0
Cc1ccc(NC(=O)c2ccc(CNS(=O)(=O)c3ccc4c(c3)C(C)(C)C(=O)N4C)cc2)cc1F | - | 0 | - | - | 0 | -
Cc1cc(Nc2ccc(C)c(C)c2)c2ccccc2n1 | 0 | 0 | 0 | ? | ? | 16.4µM
COc1ccc(/C=C/CN2CCC(C(=O)NC(c3ccc(F)cc3)c3ccc4ccccc4n3)CC2)cc1 (centres undefined) | ? | 0 | ? | 16µM | ? | 10µM
